# Measurements as given in PubChem BioAssay (EPA / NIEHS).
# Activity calls are given as the source filed them. The calls were made as follows: active = hit-call score of the fitted dose curve at least 0.9, where 1 is the maximum; inactive = score below 0.9.
# Key:
# [1] = read-out: Plasminogen activator inhibitor-1 (PAI1), SERPINE1 (gene 5054); assay: BSK_MyoF_PAI1: BioMAP Diversity Plus: MyoF Assay for Plasminogen activator inhibitor-1 (PAI1) Biomarker Activity (AID 2284256); conditions: primary human lung fibroblasts;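 as to outcome: PAI-1 protein level measured by ELISA in fibroblast cultures; PAI-1 read 24 h after compound addition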
# Summary of the method: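 MyoF lung fibroblasts, human primary; compound 24 h; PAI-1 ELISA; positive-direction fit vs DMSO baseline; parallel SRB total-protein staining for cytotoxicity.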
# [2] = read-out: Interleukin-8 (IL8), CXCL8 (gene 3576); assay: BSK_MyoF_IL8: BioMAP Diversity Plus: MyoF Assay for Interleukin-8 (IL8) Biomarker Activity (AID 2284261); conditions: primary human lung fibroblasts
# Summary of the method: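 Lung fibroblasts (human primary) → chemical exposure → 24 h → IL-8 measured by ELISA. Signal increase scored versus DMSO control.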
# [3] = read-out: Decorin, DCN (gene 1634); assay: BSK_MyoF_Decorin: BioMAP Diversity Plus: MyoF Assay for Decorin Biomarker Activity (AID 2284265); conditions: primary human lung fibroblasts
# Summary of the method: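 ELISA readout of decorin, 24 h post-dosing; primary human lung fibroblast (MyoF) culture; gain-of-signal fit vs DMSO baseline.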
# [4] = BSK_MyoF_SRB: Viability Assessment in the BioMAP Diversity Plus: MyoF Assay (AID 2284267); conditions: primary human lung fibroblasts;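 also: total protein by SRB absorbance in parallel cultures as cytotoxicity measure; cells assessed 24 h after compound addition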
# Summary of the method: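 Human lung fibroblasts, 24 h after chemical dosing; total protein measured by 0.1% sulforhodamine B staining after 10% TCA fixation, read at 560 nm, fitted relative to DMSO baseline.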
# [5] = read-out: Matrix Metallopeptidase 1 (MMP1), MMP1 (gene 4312); assay: BSK_MyoF_MMP1: BioMAP Diversity Plus: MyoF Assay for Matrix Metallopeptidase 1 (MMP1) Biomarker Activity (AID 2284268); conditions: primary human lung fibroblasts
# Summary of the method: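 Cells: human lung fibroblasts. Exposure: 24 h chemical dosing. Detection: ELISA for MMP1. Analysis: upward fitting against DMSO negative control.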
# [6] = read-out: TIMP metallopeptidase inhibitor 1 (TIMP1), TIMP1 (gene 7076); assay: BSK_MyoF_TIMP1: BioMAP Diversity Plus: MyoF Assay for TIMP metallopeptidase inhibitor 1 (TIMP1) Biomarker Activity (AID 2284269); conditions: primary human lung fibroblasts
# Summary of the method: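 ELISA read-out of TIMP-1 from primary human lung fibroblast cultures 24 h after compound dosing; gain of signal relative to DMSO vehicle baseline defines activity.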
# [7] = IUF_NPC2c_oligodendrocyte_migration_120hr: Leibniz Research Institute for Environmental Medicine (IUF) 120-hour Neural Progenitor Cell Migration Assay for Oligodendrocyte Migration (NPC2c) (AID 2284297);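 also: O4-positive oligodendrocyte migration distance divided by radial glia migration distance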
# Summary of the method: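 hNPC spheres (GW 16-19 cortex), PDL/laminin, DMEM/F12 3:1 + 1% N2, 37C. Dosing day 0–5, half feed day 3, DMSO ≤0.1%. Fixed 120 h; O4 ICC + Hoechst, HCI. Readout: mean oligodendrocyte distance from sphere edge / radial glia distance.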
# [8] = IUF_NPC2a_radial_glia_migration_120hr: Leibniz Research Institute for Environmental Medicine (IUF) 120-hour Neural Progenitor Cell Migration Assay for Radial Glia Migration (NPC2a) (AID 2284298)
# Summary of the method: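 Hoechst-stained nuclei imaged at 120 h; algorithm maps sphere core by densest nuclei, sets migration edge at density threshold, gives radial glia migration distance (um) per well vs DMSO. hNPC spheres (0.3 mm), PDL/laminin, DMEM/F12 3:1 + 1% N2.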
smiles,measurement,setting,value
c1ccc2sc(SN(C3CCCCC3)C3CCCCC3)nc2c1,outcome,[1],inactive
same,outcome,[2],inactive
same,outcome,[3],inactive
same,outcome,[4],inactive
same,AC50,[5],6.26 µM (active)
same,outcome,[6],inactive
N#Cc1ccc(CC(=NNC(=O)Nc2ccc(OC(F)(F)F)cc2)c2cccc(C(F)(F)F)c2)cc1,outcome,[1],inactive
same,outcome,[2],inactive
same,outcome,[3],inactive
same,outcome,[4],inactive
same,outcome,[5],inactive
same,outcome,[6],inactive
same,outcome,[7],inactive
same,outcome,[8],inactive
CN(CCOc1ccc(CC2SC(=O)NC2=O)cc1)c1ccccn1 (centres undefined),AC50,[1],0.0541 µM (active)
same,outcome,[2],inactive
same,outcome,[3],inactive
same,outcome,[4],inactive
same,AC50,[5],20 µM (active)
same,outcome,[6],inactive
CN(C)C(=N)N=C(N)N,outcome,[7],inactive
same,outcome,[8],inactive
CCCCC(CC)COC(=O)/C=C\C(=O)OCC(CC)CCCC (centres undefined),outcome,[1],inactive
same,outcome,[2],inactive
same,outcome,[3],inactive
same,outcome,[4],inactive
same,outcome,[5],inactive
same,outcome,[6],inactive
O=C(O)c1cn(-c2ccc(F)cc2)c2cc(N3CCNCC3)c(F)cc2c1=O,outcome,[1],inactive
same,outcome,[2],inactive
same,outcome,[3],inactive
same,outcome,[4],inactive
same,outcome,[5],inactive
same,outcome,[6],inactive
O=C=NC1CCC(CC2CCC(N=C=O)CC2)CC1 (centres undefined),outcome,[1],inactive
same,outcome,[2],inactive
same,outcome,[3],inactive
same,outcome,[4],inactive
same,outcome,[5],inactive
same,outcome,[6],inactive
CC1COc2ccccc2N1C(=O)C(Cl)Cl (centres undefined),AC50,[1],5.3 µM (active)
same,AC50,[2],16.1 µM (active)
same,outcome,[3],inactive
same,AC50,[4],20 µM (active)
same,AC50,[5],9.41 µM (active)
same,AC50,[6],4.69 µM (active)
Nc1cc([N+](=O)[O-])ccc1Cl,outcome,[1],inactive
same,outcome,[2],inactive
same,outcome,[3],inactive
same,outcome,[4],inactive
same,outcome,[5],inactive
same,outcome,[6],inactive
CCCCCCCCC=O,outcome,[1],inactive
same,outcome,[2],inactive
same,outcome,[3],inactive
same,outcome,[4],inactive
same,outcome,[5],inactive
same,outcome,[6],inactive
Cc1ccc(Nc2ccc(O)c3c2C(=O)c2ccccc2C3=O)cc1,outcome,[1],inactive
same,outcome,[2],inactive
same,outcome,[3],inactive
same,outcome,[4],inactive
same,outcome,[5],inactive
same,outcome,[6],inactive
O=P(c1ccccc1)(c1ccccc1)c1ccccc1,outcome,[1],inactive
same,outcome,[2],inactive
same,outcome,[3],inactive
same,outcome,[4],inactive
same,outcome,[5],inactive
same,outcome,[6],inactive
C=C[Si](OCC)(OCC)OCC,outcome,[1],inactive
same,outcome,[2],inactive
same,outcome,[3],inactive
same,outcome,[4],inactive
same,outcome,[5],inactive
same,outcome,[6],inactive
CC(=O)Nc1ccccc1O,outcome,[1],inactive
same,outcome,[2],inactive
same,outcome,[3],inactive
same,outcome,[4],inactive
same,outcome,[5],inactive
same,outcome,[6],inactive
CC(C)c1ccc(C(C)C)cc1,outcome,[1],inactive
same,outcome,[2],inactive
same,outcome,[3],inactive
same,outcome,[4],inactive
same,outcome,[5],inactive
same,outcome,[6],inactive
CC(C)Oc1ccccc1O,outcome,[1],inactive
same,outcome,[2],inactive
same,outcome,[3],inactive
same,outcome,[4],inactive
same,outcome,[5],inactive
same,outcome,[6],inactive
